Screening results from PubChem.
Sampled rows, rich in hits. Any-hit rate of the full collection: about 2.6%.
PME-1 primary = blocks human protein phosphatase methylesterase 1 | actives 0.53% (n = 320,000) | recombinant PME-1, FP-Rh probe fluorescence polarization | Q9Y570 | AID 2130 | inhibition, % at 5.9 µM;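 active = inhibition above the campaign mean of all compounds plus 3 SD, cut at about 26% in these data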;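 note: competitive labeling of PME-1 active site by serine hydrolase directed probe; 0% = PME-1 with DMSO and 100% = wells lacking PME-1 enzyme; inhibitors block probe labeling so polarization falls and inhibition rises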
PAD4 inh = blocks human protein arginine deiminase 4; Q9UM07; recombinant PAD4, RCA probe fluorescence polarization; inhibition, % at 6.36 µM; actives 0.41% (n = 330,000); AID 485272;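 active = percent inhibition above a cutoff equal to the mean of all tested compounds plus 3 SD, cut at about 15% in these data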;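 note: 0% = PAD4 with RCA probe and DMSO and 100% = probe without PAD4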
PRMT1 inh = blocks human protein arginine methyltransferase 1 | Q99873 | recombinant PRMT1, activity-based probe fluorescence polarization | inhibition, % at 2.79 µM | actives 1.3% (n = 370,000);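 active = inhibition above about 21% made by adding two undisclosed values, limit read from the data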
SIAE inh = inhibitors of human sialic acid acetylesterase SIAE | SIAE FP-Rh probe binding, fluorescence polarization | inhibition, % at 9.66 µM | actives 0.69% (n = 370,000);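 active = inhibition above a cutoff: mean of compounds within the control limits plus 3 SD of those, cut at about 17% in these data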;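 note: 0% = plate median of compound wells and 100% = probe without SIAE protein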
Target sequence (Q9HAT2 whole entry, looked up): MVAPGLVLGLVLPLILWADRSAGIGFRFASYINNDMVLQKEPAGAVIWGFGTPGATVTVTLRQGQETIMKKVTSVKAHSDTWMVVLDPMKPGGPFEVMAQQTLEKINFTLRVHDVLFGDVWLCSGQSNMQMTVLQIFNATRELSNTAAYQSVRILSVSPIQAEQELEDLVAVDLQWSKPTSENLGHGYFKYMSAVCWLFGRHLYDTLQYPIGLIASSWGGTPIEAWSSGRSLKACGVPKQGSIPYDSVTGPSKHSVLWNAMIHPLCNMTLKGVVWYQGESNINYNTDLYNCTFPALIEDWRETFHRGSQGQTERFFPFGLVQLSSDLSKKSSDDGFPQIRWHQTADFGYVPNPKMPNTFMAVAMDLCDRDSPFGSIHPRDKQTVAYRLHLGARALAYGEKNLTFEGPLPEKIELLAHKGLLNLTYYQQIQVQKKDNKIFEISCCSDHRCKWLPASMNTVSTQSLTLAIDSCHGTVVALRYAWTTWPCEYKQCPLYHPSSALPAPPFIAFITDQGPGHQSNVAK
TCR CD3 inh = human TCR-CD3 binding inhibition; TAMRA-labeled TCR probe fluorescence, biochemical; inhibition, % at 9.4 µM; actives 0.37% (n = 360,000); in the data active = inhibition above about 19%;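 note: recombinant mutant TCR 2C K166C tagged with TAMRA read by polarization; 0% = receptor in buffer alone and 100% = receptor with positive control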
Fam108B counter = blocks mouse Fam108B hydrolase in RBBP9 counter-screen | recombinant Fam108B, FP-Rh probe fluorescence polarization | inhibition, % at 9.51 µM | actives 0.33% (n = 300,000) | AID 1947;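 active = inhibition above the screen mean inhibition plus 3 SD, computed separately per campaign, cut at about 18% in these data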;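 note: inhibitors lower polarization as less probe binds the enzyme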
* marks the source's active call; other numbers are inactive results.

Results for COc1cccc(CC(=O)N(Cc2ccccc2)c2ccccc2C(=O)Nc2cc(OC)ccc2OC)c1 ?
PRMT1 inh: 2.1; SIAE inh: 3.0

What do the screens show for `COc1ccc(-c2cc(-c3cc(OC)ccc3O)[nH]n2)cc1`?
PME-1 primary: 65.7*; PAD4 inh: -3.5; PRMT1 inh: 3.2; SIAE inh: 7.2; TCR CD3 inh: -5.0; Fam108B counter: 13.2

How did CCOc1ccc(N=Cc2ccc([N+](=O)[O-])cc2)c(O)c1 do in these assays?
PRMT1 inh: 22.2*; SIAE inh: 3.0; TCR CD3 inh: 6.7

What do the screens show for `COc1ccc(N2C(=O)CC(Sc3nccc(C)n3)C2=O)cc1` (stereo not given)?
PME-1 primary: 5.1; PAD4 inh: 3.3; PRMT1 inh: 1.6; SIAE inh: 1.9; TCR CD3 inh: -6.5; Fam108B counter: 4.9

How did O=C(NCCC1=CCCCC1)C1CCN(S(=O)(=O)c2cccs2)CC1 do in these assays?
PME-1 primary: 28.5*; PAD4 inh: 1.3; Fam108B counter: -0.7

What do the screens show for `CCc1ccccc1NC(=O)c1cc(C)nn1-c1ccccc1`?
PRMT1 inh: -1.3; SIAE inh: -1.4

Results for CC(=O)CC[C@@H]1CC[C@]2(CCCN(C(=O)c3ccno3)C2)O1 ?
PRMT1 inh: -0.3; SIAE inh: -0.2

What do the screens show for `Cc1ccc(NC(=S)Nc2cccc3ccccc23)cc1`?
PME-1 primary: 1.8; PAD4 inh: -13.1; PRMT1 inh: 7.8; SIAE inh: 5.6; TCR CD3 inh: -8.6; Fam108B counter: -1.6

How did O=c1/c(=C/c2ccccn2)sc2nc3ccccc3n12 do in these assays?
PME-1 primary: -1.2; PAD4 inh: 2.9; PRMT1 inh: 4.8; SIAE inh: 3.4; TCR CD3 inh: 1.0; Fam108B counter: -0.1

Results for S=c1nc(-c2sccc2OCc2ccc(Cl)cc2Cl)[nH][nH]1 ?
PME-1 primary: 1.4; PAD4 inh: 0.3; PRMT1 inh: 24.7*; SIAE inh: 16.6; TCR CD3 inh: -0.4; Fam108B counter: -0.2

Results for Cc1ccc(C)c(N=Cc2cc3c(cc2[N+](=O)[O-])OCO3)c1 ?
PME-1 primary: 3.3; PAD4 inh: -18.2; PRMT1 inh: 21.7*; SIAE inh: 26.7*; TCR CD3 inh: -0.7; Fam108B counter: 0.1

How did COc1ccc(/C=c2\s/c(=C/C(=O)c3ccc(C)cc3)[nH]c2=O)c(OC)c1 do in these assays?
PME-1 primary: 27.0*; PAD4 inh: -10.3; PRMT1 inh: -1.0; SIAE inh: -18.8; TCR CD3 inh: 3.9; Fam108B counter: -3.5

How did CCN(CC)CCn1c(SCC(=O)Nc2ccc3c(c2)CCC3)nc2ccccc2c1=O do in these assays?
PME-1 primary: -3.2; PAD4 inh: 0.8; PRMT1 inh: 21.2*; SIAE inh: 3.2; TCR CD3 inh: -5.3

Results for Nc1cc(=O)[nH]c(SCC(=O)Nc2cc(S(=O)(=O)N3CCCCCC3)ccc2Cl)n1 ?
PAD4 inh: 1.6; PRMT1 inh: 23.3*; SIAE inh: -15.6; TCR CD3 inh: -3.0

What do the screens show for `CCOc1ccccc1-n1c(=S)sc2c(=O)n(-c3ccccc3)c(=S)[nH]c21`?
PME-1 primary: 2.9; PAD4 inh: 2.2; PRMT1 inh: 78.0*; SIAE inh: 18.7*; TCR CD3 inh: 5.8; Fam108B counter: 3.2

How did O=C(OCc1cn(Cc2ccc(Cl)cc2)nn1)N1CCCC1 do in these assays?
PRMT1 inh: -4.9; SIAE inh: 5.6

What do the screens show for `Cc1cnc(NC(=O)CSc2nnc(COc3ccccc3)o2)s1`?
PME-1 primary: -7.3; PAD4 inh: 5.1; PRMT1 inh: 24.2*; SIAE inh: -1.5; TCR CD3 inh: 7.7; Fam108B counter: 0.8

How did COc1ccc(N2CCN(c3ncnc4c3[nH]c3ccccc34)CC2)cc1 do in these assays?
PME-1 primary: 32.4*; PAD4 inh: -1.3; PRMT1 inh: -0.2; SIAE inh: 4.0; TCR CD3 inh: -1.2; Fam108B counter: 13.2

Results for O=C(N/C(=C/c1ccco1)C(=O)N1CCOCC1)c1ccccc1Br ?
PME-1 primary: 4.1; PAD4 inh: 4.0; PRMT1 inh: 12.0; SIAE inh: 3.0; TCR CD3 inh: 1.0; Fam108B counter: 3.5
